Measurements: PubChem BioAssay AID504408 (Broad Institute, 2011)
Out of some 300,000 compounds screened, about 5,200 (1.7%) were called active.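 The calls were made as follows: active = mean replicate activation of at least 50% with a set share of replicates each reaching 50%; inconclusive = only one of those two conditions met; inactive = mean below 50% and too few replicates reaching it.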 The list comes from a sample in which actives are over-represented; it also holds similar structures and randomly drawn compounds.

Experiment: HSF-1 response element luciferase induction – NIH3T3-HGL cells, MG132 stress, luminescence, single point, primary screen (AID 504408);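 also: 0% = median of the neutral control wells and 100% = twice that signal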
Settings: NIH3T3-HGL HSF-1 luciferase reporter, MG132, 8 h; at 9 µM; stronger effect = higher value; 100% = twice DMSO control signal

activation, inactive:
NC(=O)COC(=O)/C=C/c1ccc2ccccc2n1 -46.9%
CSCCC(NC(=O)c1ccco1)C(=O)Nc1cc(C)ccn1 (stereo unspecified) 4.08%
COc1ccccc1C(=O)Nc1ccc(NC(=O)c2ccco2)c(C)c1 -0.874%
CCOc1ccc(S(=O)(=O)NCCC(=O)N2CCCCCCC2)cc1 4.97%
O=S(=O)(Nc1cccc(-c2ccc(N3CCOCC3)nn2)c1)c1ccc(Cl)c(Cl)c1 5.14%
CCOc1ccc(CCNC(=O)COC(=O)c2ccc(F)c(S(=O)(=O)N3CCOCC3)c2)cc1OCC -9.54%
O=C(c1cc(-c2ccc(Cl)s2)nc2ccccc12)N1CCOCC1 0.352%
CC(=O)c1c(C)[nH]c(C(=O)CN2C(=O)NC(C)(C)C2=O)c1C -22.1%
CCN(CC(=O)Nc1c(F)cccc1F)C(=O)c1ccc(-c2ccccc2)cc1 0.0275%
Cc1ccc(NC(=O)CSCC(=O)Nc2sccc2C#N)cc1 -2.79%
COc1ccccc1NC(=O)Nc1nc(CC(=O)Nc2ccccc2F)cs1 23.4%
O=C(c1ccc(NS(=O)(=O)c2ccc3[nH]c(=O)[nH]c3c2)cc1)N1CCCCC1 12.7%
O=C(c1ccc(Cl)c(S(=O)(=O)N2CCCCC2)c1)N1CCCCCC1 -11.6%
CCOC(=O)C(C(=O)OCC)C(C#N)c1ccccc1 (stereo unspecified) 14.7%
COc1cc(SC)ccc1C(=O)Nc1nc(C)cs1 -71.7%
COc1ccc(-c2cc(C(=O)N(C)CC(=O)Nc3ccccc3Cl)c3ccccc3n2)cc1OC -23.1%
CC(C)(C)N1C(=O)[C@H]2[C@@H](c3ccc(Br)cc3)N3C(=O)N(c4cccc(Cl)c4)C(=O)[C@@]3(C)[C@H]2C1=O -6%
CCOC(=O)N1CCN(C(=O)COc2ccc3oc4c(c3c2)CCCC4)CC1 -4.2%
O=[N+]([O-])c1cccc(C=NN=Cc2ccccc2O)c1 -25.2%
O=C(NC(=S)N1CCCCC1c1cccnc1)c1ccccc1 (stereo unspecified) 4.49%

activation, active:
Cc1ccc(O)c(CNc2nc3ccccc3[nH]2)c1 83.1%
CCCCOc1ccc(-c2nnc(-c3ccco3)o2)cc1 79.3%
Cc1ccc(N(Cc2ccc(C(=O)Nc3ccccc3C(=O)NCc3ccco3)cc2)S(C)(=O)=O)cc1C 87.4%
COc1ccc(-c2cc(C(=O)Nc3ccccc3O)c3ccccc3n2)cc1 65.5%
O=c1oc2ccccc2cc1-c1csc(Nc2ccc(O)cc2)n1 125%
C1=C(CCNc2ncnc3c2cnn3-c2ccccc2)CCCC1 61.4%
